High-throughput results deposited in PubChem BioAssay by National Center for Advancing Translational Sciences (NCATS).
GLP-1R inv ag: acts as inverse agonist at human GLP-1 receptor; 410,000 tested, 1.6% active; AID 624417; P43220; Potency, µM (top dose mostly 38.3 µM), for inactives: at the top dose activity change, negative = inhibition, usual class: inhibitors; HEK293 GLP-1R CRE-luciferase, luminescence, 24 h; GLP-1R form is constitutively active; note: potency is the fitted concentration of half-maximal effect; % is set by controls: 0 for no effect and ±100 for the full control effect; nearly all actives have a fitted effect of over 55% in size
Target sequence (P43220 whole entry, looked up): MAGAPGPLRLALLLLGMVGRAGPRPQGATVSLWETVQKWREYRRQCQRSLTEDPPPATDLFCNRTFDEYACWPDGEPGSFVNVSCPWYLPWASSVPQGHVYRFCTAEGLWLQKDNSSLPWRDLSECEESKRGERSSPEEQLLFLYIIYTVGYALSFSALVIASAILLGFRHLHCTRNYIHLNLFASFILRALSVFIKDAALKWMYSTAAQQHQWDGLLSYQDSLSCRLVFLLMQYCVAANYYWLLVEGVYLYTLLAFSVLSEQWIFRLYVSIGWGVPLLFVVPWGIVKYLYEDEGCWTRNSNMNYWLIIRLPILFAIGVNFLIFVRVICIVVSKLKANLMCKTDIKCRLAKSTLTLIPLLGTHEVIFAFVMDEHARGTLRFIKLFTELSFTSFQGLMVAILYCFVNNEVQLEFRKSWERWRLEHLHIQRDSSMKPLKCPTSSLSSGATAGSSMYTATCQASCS
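HEK293 cells stably co-expressing constitutively active GLP-1R and a cAMP-responsive luciferase reporter were seeded in DMEM with 10% Nu serum, given compounds after 12 h, and incubated 24 h at 37 deg C. Luminescence was then read.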
p53 reactivator: re-activators of mutant p53; H1299 p53-A138V BP100-luciferase reporter, luminescence, 24 h; Potency, µM (titrated, usually from 92.2 µM), for inactives: at the highest dose activity change, positive = activation, hits mostly activators; 320,000 tested, 0.063% active; note: potency is the fitted concentration of half-maximal effect; % of control where 0% means no effect; nearly all actives have a fitted effect of over 45% in size
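p53-null H1299 cells stably carrying temperature-sensitive p53-A138V and a BP100-luciferase reporter were pinned with compounds (4-point, 1:5 series) and held 24 hrs at 37 deg C. Luminescence was read 10 min after detection reagent.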
LDHA inh: LDHA (human) enzyme inhibition | P00338 | purified LDHA, NADH/diaphorase-resazurin fluorescence; active compounds read low | activity change, % (values are at about 110 or 230 µM) | 480,000 tested, 0.15% active; in the data active = activity change below about -30%; inconclusive = mostly about -25% to -30%;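 note: plate controls were DMSO wells for no effect and wells without enzyme for full effect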
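Resorufin fluorescence (ex540/em590), read at 0 and 20 min after diaphorase/resazurin addition, reports the NADH left after a 5 min room-temperature reaction of 2 nM human LDH5 with 0.06 mM NADH and 0.2 mM pyruvate.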
GLP1R cytotox: cytotoxicity counter-screen for GLP-1 receptor inverse agonists; Potency, µM (doses to about 38.3 µM), for the others: top-dose activity change, negative = inhibition, actives largely listed as inhibitors; AID 624418; HEK293 cAMP-luciferase reporter cells, luminescence, 24 h; 410,000 tested, 0.13% active;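 note: loss of luciferase light is scored as toxicity; potency is the fitted concentration of half-maximal effect; % is set by controls: 0 for no effect and ±100 for the full control effect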
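MLSMR compounds, 24 hr on cells at 37 deg C/5% CO2; luminescence after luciferase reagent (12 min RT). Inhibition counted as the undesired cytotoxic outcome.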
ClpP mod: qHTS Assay for Activators of ClpP | purified B. subtilis ClpP, FRET peptide cleavage, 20 min | 340,000 tested, 1.9% active | AID 651965, 2013 | ATP-dependent Clp protease proteolytic subunit (Bacillus subtilis (strain 168)), P80244 | Potency, µM (top dose mostly 57.5 µM), without a hit: top-dose activity change, negative = active; active = well fitted falling curve with a large enough effect; inconclusive = small, poorly fitted or top-dose-only effect; inactive = no such curve, though single readings can be large or run the other way; note: potency is the fitted concentration of half-maximal effect; the source files actives as falling curves though it sought activators and does not explain the sign; nearly all actives have a fitted effect of over 65% in size
Target sequence (P80244 whole entry, looked up): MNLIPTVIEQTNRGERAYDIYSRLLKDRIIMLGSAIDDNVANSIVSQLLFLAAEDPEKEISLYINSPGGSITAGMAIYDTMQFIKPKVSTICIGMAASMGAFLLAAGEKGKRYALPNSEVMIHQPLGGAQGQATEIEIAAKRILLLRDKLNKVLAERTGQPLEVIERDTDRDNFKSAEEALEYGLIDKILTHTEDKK
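Buffer: 100 mM Tris/HCl pH8, 100 mM KCl, 0.05% low protease BSA, 2.5% glycerol, 0.01% Tween-20. ClpP 10 microg/mL final; 20 min RT; delta FRET normalized to ADEP and DMSO controls.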
GLP-1R agonist: agonists of human GLP-1 receptor | 380,000 tested, 0.007% active | HEK293 GLP-1R CRE-luciferase, luminescence, 4-6 h; cells express a hypersensitive GLP-1R form | AID 624172 | Potency, µM (series often up to 45.6 µM), for inactives: at the highest dose activation, hits mostly activators; note: potency is the fitted concentration of half-maximal effect; % of control where 0% means no effect
Numbers without * were called inactive. Sampled rows, rich in hits. Any-hit rate of the full collection: about 2.9%. Unless noted, calls come from the whole dose curve; as a rule, active = well fitted curve in the direction sought with a large enough effect; inconclusive = small, poorly fitted or top-dose-only effect, or another doubt; inactive = no such curve, though single readings can be large; an effect the other way counts as inactive or inconclusive.

For O=S(=O)(c1ccc(Cl)c(Cl)c1)c1snnc1-c1ccccc1 the results were GLP-1R inv ag 7.1µM*, p53 reactivator -15%, LDHA inh -1, GLP1R cytotox inconclusive, ClpP mod 1% and GLP-1R agonist -5%.
For O=C(NNC(=O)c1cc(-c2ccccc2)nc2ccccc12)Nc1cccc(Cl)c1 the results were GLP-1R inv ag 13µM*, p53 reactivator -5%, LDHA inh -5, GLP1R cytotox 2%, ClpP mod -7% and GLP-1R agonist -32%.
COc1ccc(CCC(=O)OC(C)C(=O)c2ccc(C)cc2)cc1 (centres undefined) was read as GLP-1R inv ag 17%, p53 reactivator -6%, LDHA inh -9, GLP1R cytotox 8%, ClpP mod -2% and GLP-1R agonist 2%.
`CCC(C)(C)NC(=O)C(c1ccc(C)cc1)N(Cc1cccs1)C(=O)c1ccc2c(c1)OCCO2` (centres undefined) gave GLP-1R inv ag 0%, p53 reactivator -5%, LDHA inh -2, GLP1R cytotox -29%, ClpP mod 1% and GLP-1R agonist 1%.
`COc1ccc(NC(=O)CSCC(=O)Nc2nnc(C3CC3)s2)cc1` gave GLP-1R inv ag 0%, p53 reactivator 12%, LDHA inh -9, GLP1R cytotox -3%, ClpP mod -3% and GLP-1R agonist -10%.
`Cc1ccc2nc(SCC(=O)NC3CCCc4ccccc43)[nH]c2c1` (centres undefined) gave GLP-1R inv ag 8.9µM*, p53 reactivator -21%, LDHA inh -7, GLP1R cytotox -9%, ClpP mod -1% and GLP-1R agonist -1%.
Screening O=S(=O)(Nc1cccc(-n2cnnn2)c1)c1ccc(Cl)nc1 returned GLP-1R inv ag 5%, p53 reactivator 12%, LDHA inh -12, GLP1R cytotox -12%, ClpP mod -1% and GLP-1R agonist -7%.
For Cc1cc(Cl)ccc1OCC(=O)N1C(C)CCCC1C (centres undefined) the results were GLP-1R inv ag inconclusive, p53 reactivator 20%, LDHA inh -5, GLP1R cytotox -16%, ClpP mod 0% and GLP-1R agonist 11%.
For O=C(Nc1sc2c(c1C(=O)O)CCCC2)c1cccs1 the results were GLP-1R inv ag inconclusive, p53 reactivator inconclusive, LDHA inh 0, GLP1R cytotox -30%, ClpP mod 3% and GLP-1R agonist 0%.
For CCOC(=O)c1c(CN2CCCCC2)oc2ccc(O)cc12 the results were GLP-1R inv ag inconclusive, p53 reactivator -1%, LDHA inh -1, GLP1R cytotox -15%, ClpP mod 28µM* and GLP-1R agonist 1%.
Screening O=C(c1ccccc1F)N(Cc1nc2ccccc2c(=O)[nH]1)C1CCCC1 returned GLP-1R inv ag 10µM*, p53 reactivator 0%, LDHA inh 0, GLP1R cytotox inconclusive, ClpP mod -13% and GLP-1R agonist -3%.
For O=C(CSc1nc2cc(Cl)ccc2o1)Nc1ccc(N2CCOCC2)cc1 the results were GLP-1R inv ag 3%, p53 reactivator inconclusive, LDHA inh 9, GLP1R cytotox -9%, ClpP mod 2% and GLP-1R agonist 6%.
Cn1c2ccccc2c2ncn(Cc3ccco3)c(=O)c21 was read as GLP-1R inv ag -2%, p53 reactivator -6%, LDHA inh -5, GLP1R cytotox 5%, ClpP mod 32µM* and GLP-1R agonist 12%.
`CN1c2ccccc2C(C)(C)C12C=Nc1c(cc(N3CCOCC3)c3ccccc13)O2` (centres undefined) gave GLP-1R inv ag inconclusive, p53 reactivator -10%, LDHA inh 30, GLP1R cytotox inconclusive, ClpP mod 28µM* and GLP-1R agonist -4%.
Screening Cc1ccc(-c2csc(=Nc3cccnc3)n2CCCN2CCCC2=O)cc1C returned GLP-1R inv ag 12%, p53 reactivator -12%, LDHA inh -5, GLP1R cytotox 2%, ClpP mod -2% and GLP-1R agonist 14%.
COc1ccc(COc2cc(-c3cccc(OC)c3)nc3ccc(NC(=O)c4ccc(OC)cc4)cc23)cc1 was read as GLP-1R inv ag inconclusive, p53 reactivator -1%, LDHA inh 2, GLP1R cytotox -28%, ClpP mod 4% and GLP-1R agonist 15%.
CCCCCC(=O)N1C[C@H](n2cc(COC(=O)c3ccccc3)nn2)[C@@H](O)C[C@@H]1c1ccc(C)cc1 was read as GLP-1R inv ag 10µM*, LDHA inh 6, GLP1R cytotox -14%, ClpP mod -1% and GLP-1R agonist -4%.
`Cc1ccc(-c2cc(C(=O)N3CC(C)CC(C)C3)c3ccccc3n2)o1` (centres undefined) gave GLP-1R inv ag -14%, p53 reactivator 9%, LDHA inh 0, GLP1R cytotox -3% and GLP-1R agonist 6%.
For CCCCCc1c(O)c2ccccc2[nH]c1=O the results were GLP-1R inv ag 0%, p53 reactivator -1%, LDHA inh -10, GLP1R cytotox 0%, ClpP mod 25µM* and GLP-1R agonist 3%.
`COc1ccc(CCN(C)Cc2ccc(OCc3ccccc3)c(OC)c2)cc1OC` gave GLP-1R inv ag inconclusive, p53 reactivator 0%, LDHA inh -32*, GLP1R cytotox inconclusive, ClpP mod 0% and GLP-1R agonist inconclusive.
`Cc1cc(-c2ccc(S(=O)(=O)N(C)c3ccc(C)c(C)c3)s2)on1` gave GLP-1R inv ag inconclusive, p53 reactivator -5%, LDHA inh -9, GLP1R cytotox -23%, ClpP mod 5% and GLP-1R agonist 12%.
Screening CC(=O)N(CN1C(=O)c2ccccc2C1=O)c1ccccc1 returned GLP-1R inv ag 15%, p53 reactivator 0%, LDHA inh -5, GLP1R cytotox -3%, ClpP mod -2% and GLP-1R agonist -7%.
Screening COc1ccc(-n2nc3ccc(NS(C)(=O)=O)cc3n2)cc1Cl returned GLP-1R inv ag 59%, p53 reactivator 16%, LDHA inh 0, GLP1R cytotox 78%, ClpP mod 28µM* and GLP-1R agonist 5%.
`O=C(Cn1cc(C(=O)c2ccccc2)c2ccccc21)NCc1ccccc1` gave LDHA inh -35*.
`COc1cc2c(cc1NC(=O)C(c1ccccc1)c1ccccc1)CCCC2` gave GLP-1R inv ag 2.8µM*, p53 reactivator 9%, LDHA inh -1, GLP1R cytotox -4%, ClpP mod 1% and GLP-1R agonist -6%.
`O=C(CSc1ccc(-c2ccccc2)nn1)c1ccccc1` gave GLP-1R inv ag 12%, p53 reactivator inconclusive, LDHA inh -7, GLP1R cytotox -7%, ClpP mod 0% and GLP-1R agonist 0%.
